Source: PubChem BioAssay (Tox21)
Several values for one entry are separate records, joined by “and”; a condition that tells them apart may be missing. Equal values may be shown once. Records with an inconclusive call do not appear. Activity calls are given as the source filed them. The call rests on the fitted dose curve.

experiment: qHTS assay for small molecule agonists of the p53 signaling pathway (AID 651631); details: HCT-116 p53RE-bla reporter, beta-lactamase FRET ratio, 16 h; series mostly up to 73.3 µM; further: nearly all actives have a fitted effect of over 15% in size
From the text: U.S. Tox21 Program National Center for Advancing Translational Sciences [NCATS] NIH Chemical Genomics Center [NCGC] U.S. Environmental Protection Agency [EPA] National Institutes of Environmental Health Sciences [NIEHS] National Toxicology Program [NTP] U.S. Food and Drug Administration [FDA] Tox21 Assay Overview: p53, a tumor suppressor protein, is activated following cellular insult, including DNA damage and other cellular stresses. The activation of p53 regulates cell fate by inducing DNA repair, cell cycle arrest, apoptosis, or cellular senescence. The activation of p53, therefore, is a good indicator of DNA damage and other cellular stresses. The CellSensor p53RE-bla HCT-116 cell line (Invitrogen) contains a stably integrated beta-lactamase reporter gene under control of the p53 response elements. The activation of the reporter gene under culture conditions can be detected by fluorescence intensity. This cell line was used to screen the Tox21 compound library in a 1536-well plate format and to identify agonists that activate the p53 signaling pathway.
Tox21 Assay Protocol Summary: The p53RE-bla cells were dispensed at 4,000 cells/5 ul/well in 1536-well black wall/clear bottom plates using a Multidrop dispenser. After the assay plates were incubated at a 37 C/5% CO2 incubator for 5 hours, 23 nL of compounds dissolved in DMSO, positive controls or DMSO only was transferred to the assay plate by a pin tool. The plates were incubated at 37 C for 16 hours. After 1 uL of LiveBLAzerTM B/G FRET substrate was added using a Flying Reagent Dispenser, the plates were incubated at room temperature for 2 hours, and fluorescence intensity was measured by an Envision plate reader.
Potency means the concentration at half of the fitted maximal effect.

SMILES	Potency
Oc1ccc(Cl)cc1Sc1cc(Cl)ccc1O	29.8 µM (active)
CCCCN1C(=O)[C@@H]([C@H](O)C2CCCCC2)NC(=O)C12CCN(Cc1ccc(Oc3ccc(C(=O)O)cc3)cc1)CC2	54.5 µM (active)
O=C(NOCC1CC1)c1ccc(F)c(F)c1Nc1ccc(I)cc1Cl	11.9 µM (active)
O=c1[nH]cnc2nc[nH]c12	inactive
Cc1cc(C2CCCCC2)n(O)c(=O)c1	8.04 µM (active)
CC(=O)SC[C@@H](Cc1ccccc1)C(=O)NCC(=O)OCc1ccccc1	inactive
CC[C@@]1(O)C(=O)OCc2c1cc1n(c2=O)Cc2cc3c(CN(C)C)c(O)ccc3nc2-1	0.237 µM (active)
CC(C)(C)c1ccc(C(=O)O)cc1	inactive
O=C(O)c1cc(O)c2c(c1)C(=O)c1cccc(O)c1C2=O	19.9 µM (active)
O=C1Cc2cc(CCN3CCN(c4nsc5ccccc45)CC3)c(Cl)cc2N1	inactive
O=c1cc(-c2ccc(O)cc2)oc2cc(O)cc(O)c12	15.6 µM (active) and 43.3 µM (active)
CCOC(=O)/C=C(C)/C=C/C=C(C)/C=C/c1c(C)cc(OC)c(C)c1C	21.1 µM (active)
CCN(CC)CCCC(C)Nc1c2ccc(Cl)cc2nc2ccc(OC)cc12 (stereo not given)	5.96 µM (active)
O=C(O)c1c(Cl)cccc1Cl	inactive
COc1ccc(-c2ccc3cc(C(=O)O)ccc3c2)cc1C12CC3CC(CC(C3)C1)C2	2.37 µM (active)
CCCCCCCCCCCCCCCS(=O)(=O)Oc1ccccc1	inactive
CCOc1ccc2nc3cc(N)ccc3c(N)c2c1	11.9 µM (active)
COc1cccc2c1C(=O)c1c(O)c3c(c(O)c1C2=O)C[C@@](O)(C(=O)CO)C[C@@H]3O[C@H]1C[C@H](N)[C@H](O[C@@H]2CCCCO2)[C@H](C)O1	1.88 µM (active)
C=C(C)C(=O)OCC(O)COc1ccc(C(C)(C)c2ccc(OCC(O)COC(=O)C(=C)C)cc2)cc1 (stereo not given)	68.6 µM (active)
CCCC1O[C@@H]2C[C@H]3[C@@H]4CCC5=CC(=O)C=C[C@]5(C)[C@H]4[C@@H](O)C[C@]3(C)[C@]2(C(=O)CO)O1 (stereo not given in full)	inactive

SMILES	Potency
O=[N+]([O-])c1ccccc1Nc1ccccc1	inactive
NC(=O)CC[C@@H]1NC(=O)[C@H](Cc2ccccc2)NC(=O)[C@H](Cc2ccc(O)cc2)NC(=O)CCSSC[C@@H](C(=O)N2CCC[C@H]2C(=O)N[C@@H](CCCN=C(N)N)C(=O)NCC(N)=O)NC(=O)[C@H](CC(N)=O)NC1=O	inactive
COC(=O)C1=C(C)NC(C)=C(C(=O)OCC(C)C)C1c1ccccc1[N+](=O)[O-] (stereo not given)	26.6 µM (active)
Cc1cc(N)c(S(=O)(=O)O)cc1Cl	inactive
COCCCC/C(=N\OCCN)c1ccc(C(F)(F)F)cc1	inactive
CCCCCOC(=O)CCCC	inactive
O=C(Nc1ccc(Oc2ccc(Cl)cc2)c(Cl)c1)c1cc(I)cc(I)c1O	10.6 µM (active)
C=C(C)C(=O)OCC[N+](C)(C)C	inactive
O=C(OC[C@H]1O[C@@H](OC(=O)c2cc(O)c(O)c(OC(=O)c3cc(O)c(O)c(O)c3)c2)[C@H](OC(=O)c2cc(O)c(O)c(OC(=O)c3cc(O)c(O)c(O)c3)c2)[C@@H](OC(=O)c2cc(O)c(O)c(OC(=O)c3cc(O)c(O)c(O)c3)c2)[C@@H]1OC(=O)c1cc(O)c(O)c(OC(=O)c2cc(O)c(O)c(O)c2)c1)c1cc(O)c(O)c(OC(=O)c2cc(O)c(O)c(O)c2)c1	2.66 µM (active) and 10.4 µM (active)
CC(C)=CCOc1ccc(/C=C/C(=O)c2ccc(OCC=C(C)C)cc2OCC(=O)O)cc1	13.3 µM (active)
NNC(=O)c1cccc(C(=O)NN)c1	inactive
CN1CCN(CCC(=O)N2c3ccccc3Sc3ccc(C(F)(F)F)cc32)CC1	inactive
CCCC/C=C/CCCCO	inactive
Cc1[nH]cnc1C[C@H]1CCc2c(C)c3ccccc3n2C1=O	inactive
CO[Si](CCCNc1ccccc1)(OC)OC	inactive
[O-][n+]1ccccc1SSc1cccc[n+]1[O-]	2.66 µM (active)
O=C(Nc1cccc(C(F)(F)F)c1)c1cc(Br)cc(Br)c1O	5.31 µM (active) and 1.72 µM (active)
Cc1cccc(S(=O)(=O)O)c1C	inactive
Clc1ccc2cc3ccccc3cc2c1	54.4 µM (active)
O=C(Nc1cccc(Cl)c1)OCC#CCCl	8.63 µM (active)
